This passage reports z-score and composite z-score results from PubChem BioAssay.

Assay [1] in a line: E. coli DRC41 culture turbidity changes, primary screen, E. coli filamentation inducer project, strain DRC41, OD650, 48 h (AID 1152).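 Also: E. coli MC1000 strain DRC41 lacking acrAB efflux pump and sulA.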 The following applies: E. coli DRC41 (acrAB sulA), higher = more signal, called active from +8 up or from −8 down.
A short description of assay [2]: small-molecule binders of probe aLefty1, primary screen, biochemical, small-molecule microarray, 635/667 nm fluorescence (AID 1153).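 Also: score merges spot fluorescence with signal-to-noise ratio from the scanned slide images.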 The following applies: higher = more signal.
Assay [3] in a line: PSAC antagonists in infected red cells, primary screen, cell-based, P. falciparum Indochina, OD700, 1 h (AID 1154). The following applies: P. falciparum Indochina infected RBC osmotic lysis, higher = more signal, called active from +8 up or from −8 down.
A short description of assay [4]: PSAC antagonists in infected red cells, primary screen, cell-based, P. falciparum Indochina, OD700, 2 h (AID 1155).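 Also: lysis reports solute entry through the parasite surface anion channel PSAC; channel blockers reduce lysis of infected cells.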 To be noted: P. falciparum Indochina infected erythrocytes, osmotic lysis OD700; higher = more signal, called active from +8 up or from −8 down.
Assay [5] is described as follows: osmotic lysis modulators in infected erythrocytes, primary screen, PSAC antagonist project, cell-based, P. falciparum Indochina, OD700, 3 h (AID 1156). The following applies: higher = more signal, called active from +8 up or from −8 down.
A short description of assay [6]: PSAC antagonists in infected red cells, primary screen, cell-based, P. falciparum Indochina, OD700, 18 h (AID 1157). To be noted: P. falciparum Indochina infected erythrocytes, osmotic lysis OD700, 18 h; higher = more signal, called active from +8 up or from −8 down.
Assay [7] in a line: modulators of S6 phosphorylation in cells, primary screen, cell-based, A549, cytoblot, luminescence, serum-stimulated (AID 1158).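 Also: serum-stimulated A549 lung adenocarcinoma cells; signal is phosphorylated S6 detected by cytoblot immunostaining with HRP secondary.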 The following applies: A549 phospho-S6 cytoblot, 5 h, higher = more signal.
In assay [8] the target is NADPH oxidase 2 (Homo sapiens) (UniProt P04839). The assay can be described thus: NOX2-dependent H2O2 signal modulators, primary screen, NOX inhibitor project, cell-based, HEK293-NOX2, PMA-stimulated, Amplex Red fluorescence (AID 1159). Also: test concentration not given here. The following applies: 45 min, higher = more signal, called active from +8 up or from −8 down.
Assay [9] deals with NADPH oxidase 4 (Homo sapiens) (UniProt Q9NPH5). As to the kind of experiment: NOX4-dependent H2O2 signal modulators, primary screen, NOX inhibitor project, cell-based, HEK293-NOX4, tetracycline-induced, Amplex Red fluorescence (AID 1160). The following applies: 45 min, higher = more signal, called active from +8 up or from −8 down.
The target in assay [10] is NADPH oxidase 5 (Homo sapiens) (UniProt Q96PH1). As to the kind of experiment: NOX5-dependent H2O2 signal modulators, primary screen, NOX inhibitor project, cell-based, HEK293-NOX5, Amplex Red fluorescence (AID 1161). The following applies: HEK293-NOX5, ionomycin, 45 min, higher = more signal.

Activity calls are given as the source filed them.

Sequence of NADPH oxidase 4 (Homo sapiens) (Q9NPH5 whole entry, looked up): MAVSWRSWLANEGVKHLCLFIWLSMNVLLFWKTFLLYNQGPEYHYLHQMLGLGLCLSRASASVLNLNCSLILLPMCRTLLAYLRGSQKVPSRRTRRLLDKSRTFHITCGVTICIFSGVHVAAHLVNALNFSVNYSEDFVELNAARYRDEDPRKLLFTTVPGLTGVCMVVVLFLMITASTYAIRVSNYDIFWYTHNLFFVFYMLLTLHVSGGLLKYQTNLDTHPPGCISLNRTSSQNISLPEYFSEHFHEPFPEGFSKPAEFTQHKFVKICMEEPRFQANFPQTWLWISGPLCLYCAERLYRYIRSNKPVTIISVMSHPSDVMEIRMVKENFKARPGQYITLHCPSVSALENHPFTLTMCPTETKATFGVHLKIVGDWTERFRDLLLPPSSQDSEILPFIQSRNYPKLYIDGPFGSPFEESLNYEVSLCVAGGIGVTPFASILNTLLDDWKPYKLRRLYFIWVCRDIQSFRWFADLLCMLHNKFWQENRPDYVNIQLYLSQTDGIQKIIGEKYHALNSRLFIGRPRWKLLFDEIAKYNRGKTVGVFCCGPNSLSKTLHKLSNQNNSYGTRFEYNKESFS
Sequence of NADPH oxidase 5 (Homo sapiens) (Q96PH1 whole entry, looked up): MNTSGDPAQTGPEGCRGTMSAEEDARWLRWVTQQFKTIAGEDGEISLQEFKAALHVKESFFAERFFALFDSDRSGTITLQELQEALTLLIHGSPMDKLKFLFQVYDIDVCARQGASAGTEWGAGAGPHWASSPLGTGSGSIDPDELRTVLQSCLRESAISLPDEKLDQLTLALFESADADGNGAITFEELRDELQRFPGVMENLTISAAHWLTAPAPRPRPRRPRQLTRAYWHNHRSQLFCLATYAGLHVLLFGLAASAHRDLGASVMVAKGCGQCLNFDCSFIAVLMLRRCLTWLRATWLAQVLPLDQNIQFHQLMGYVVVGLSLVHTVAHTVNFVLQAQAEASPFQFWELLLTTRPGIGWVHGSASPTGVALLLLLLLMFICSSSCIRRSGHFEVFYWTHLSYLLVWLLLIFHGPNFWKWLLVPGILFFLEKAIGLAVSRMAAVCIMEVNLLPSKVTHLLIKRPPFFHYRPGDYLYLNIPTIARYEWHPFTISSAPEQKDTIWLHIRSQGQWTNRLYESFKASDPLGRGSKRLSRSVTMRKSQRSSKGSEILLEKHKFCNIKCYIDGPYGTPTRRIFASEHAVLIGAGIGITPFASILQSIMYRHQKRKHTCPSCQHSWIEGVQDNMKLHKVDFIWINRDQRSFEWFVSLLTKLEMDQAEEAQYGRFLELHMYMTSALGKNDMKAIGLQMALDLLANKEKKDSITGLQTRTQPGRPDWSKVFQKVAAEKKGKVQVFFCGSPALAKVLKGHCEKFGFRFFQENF
Sequence of NADPH oxidase 2 (Homo sapiens) (P04839 whole entry, looked up): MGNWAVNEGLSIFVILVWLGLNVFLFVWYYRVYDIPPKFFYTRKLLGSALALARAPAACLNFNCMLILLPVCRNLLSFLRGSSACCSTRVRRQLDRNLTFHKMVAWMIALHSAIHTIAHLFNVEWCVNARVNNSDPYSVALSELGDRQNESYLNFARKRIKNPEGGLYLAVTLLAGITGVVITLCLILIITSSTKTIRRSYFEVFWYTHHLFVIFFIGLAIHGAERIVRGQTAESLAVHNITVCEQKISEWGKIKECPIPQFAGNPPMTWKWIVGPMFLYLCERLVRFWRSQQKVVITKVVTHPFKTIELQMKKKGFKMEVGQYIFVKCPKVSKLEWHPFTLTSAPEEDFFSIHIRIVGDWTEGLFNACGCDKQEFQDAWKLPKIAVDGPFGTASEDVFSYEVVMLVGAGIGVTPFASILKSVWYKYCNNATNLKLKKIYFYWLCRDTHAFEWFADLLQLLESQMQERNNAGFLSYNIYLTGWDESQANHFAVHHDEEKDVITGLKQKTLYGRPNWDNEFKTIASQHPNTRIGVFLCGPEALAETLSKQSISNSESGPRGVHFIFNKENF

For `COC(=O)Cn1c(C(=O)N2CCCC2)cc2c1C[C@H]1CN(C(=O)c3ccccc3)[C@@](Cc3ccccc3)(C(=O)OC)[C@@H]21`, the z-score in assay [1] was -0.406 (inactive); in assay [3], 1.54 (inactive); in assay [4], 0.104 (inactive); in assay [5], 0.16 (inactive); in assay [6], 0.469 (inactive); in assay [7] it was 0.136. In addition, the values for the z-score in [8], in assay [9] and in [10] were 0.489 (inactive), 0.217 (inactive) and -2.54, respectively. In [2], this compound came in with a composite z-score of 0.257.

Regarding `C#CCCCON=C1C[C@@H](O)[C@@H](O)[C@@H]2[C@@H]3C(=O)N(Cc4ccc5c(c4)OCO5)C(=O)[C@@H]3CC[C@H]12`, the z-score in assay [1] was 0.324 (inactive); in assay [7], -0.852; in [8] it was -0.275 (inactive); in [9] it was 0.911 (inactive); in assay [10] it was -0.124. In addition, the composite z-score in assay [2] is -0.161.

As to `C=CCNC(=O)[C@H]1[C@@H]2C(=O)O[C@@H](c3ccccc3)[C@@H](c3ccccc3)N2[C@@H](c2ccc(O)cc2)[C@]12C(=O)Nc1ccc(C#CCNC(N)=O)cc12`, the z-score was 1.86 (inactive) in assay [1]; 1.7 (inactive) in assay [3]; 1.29 (inactive) in assay [4]; 0.682 (inactive) in assay [5]; 0.506 (inactive) in assay [6]; 0.583 in assay [7]. Moreover, the z-score is 1.19 (inactive) in assay [8], -0.188 (inactive) in assay [9] and 0.1 in assay [10]. Besides, in assay [2], the composite z-score is 0.599.

On to `CC[C@H]1C2=C3C(CC[C@H]4C(OC)OC[C@](C)([C@@H]34)N(C(=O)OC(C)(C)C)C2)C(CO)C1CO` (stereo partly specified), for which the z-score was -0.36 (inactive) in assay [1]; -0.51 (inactive) in assay [3]; -0.909 (inactive) in [4]; -0.337 (inactive) in assay [5]; -2.25 (inactive) in assay [6]; 1.59 in assay [7]. Besides, the z-score is -0.108 (inactive) in assay [8], -0.269 (inactive) in assay [9] and -2.77 in assay [10]. The compound also gave a composite z-score in assay [2] of 0.631.

For the compound `CC(C)[C@H]1NC(=O)[C@@]23C(=O)N[C@@H](Cc4ccccc4)C2[C@H](C)[C@@]2(C)O[C@H]2C3/C=C/C/C=C\CNC(=O)[C@H](C)NC1=O` (stereo partly specified), the z-score in assay [1] is -0.629 (inactive); in assay [3], 3.36 (inactive); in assay [4] it was 0.538 (inactive); in assay [5], 0.386 (inactive); in [6], 0.01 (inactive); in assay [7], -0.221. The z-score in assay [8] was 0.813 (inactive); in [9], -0.833 (inactive); in assay [10] it was 0.137. The composite z-score in [2] is -0.381.

As to `C=C(/C(=C/C[C@@H](OC(=O)c1ccncc1)c1ccc(CO)o1)c1cnc2ccccc2c1)C(C)C`, the z-score in assay [1] was 0.767 (inactive); in [3], 4.66 (inactive); in [4], 0.231 (inactive); in assay [5], 0.633 (inactive); in assay [6], -0.0835 (inactive); in assay [7], -0.191. Besides, the z-score was 0.588 (inactive) in assay [8], -0.649 (inactive) in [9] and -1.08 in [10]. The same compound returned a composite z-score in [2] of 0.0248.

For `O=C1O[C@H](c2ccccc2)[C@H](c2ccccc2)N2[C@H]1[C@@H](C(=O)NC[C@H](O)c1ccccc1)[C@]1(C(=O)Nc3ccc(C#CC4(O)CCCCCC4)cc31)[C@H]2c1ccc(OCCO)cc1`, the z-score is 3.02 (inactive) in [1]; 3.64 (inactive) in assay [3]; -0.0068 (inactive) in assay [4]; 0.226 (inactive) in assay [5]; -1.03 (inactive) in [6]; 2.78 in [7]. In addition, the z-score in [8] was 2.48 (inactive); in [9] it was 0.0727 (inactive); in assay [10], 0.139. In assay [2], this compound gave a composite z-score of 0.0811.

As to `C=CCC(OC(C)=O)[C@@H]1[C@@H](N(Cc2cc3ccccc3o2)C(=O)c2ccc(C)cc2)c2cc(OCCCO)ccc2N1C(=O)c1ccc2ccccc2n1` (stereo partly specified), the z-score was 3.08 (inactive) in assay [1]; 0.834 (inactive) in assay [3]; 0.345 (inactive) in [4]; -0.629 (inactive) in [5]; 0.432 (inactive) in [6]; 0.469 in assay [7]. The z-score in assay [8] was 0.12 (inactive); in assay [9], 0.589 (inactive); in [10] it was 1.51. Besides, the composite z-score in assay [2] was -0.007.

Turning to `C=CCC(OC(C)=O)[C@@H]1[C@@H](N(Cc2ccc(-c3cccc(C(F)(F)F)c3)o2)C(=O)Cc2ccc(F)cc2)c2cc(OCCCO)ccc2N1C(=O)c1ccc(-c2ccccc2)cc1` (stereo partly specified), the z-score in [1] was -1.01 (inactive); in assay [3], 1.23 (inactive); in assay [4], -0.401 (inactive); in assay [5], -0.642 (inactive); in assay [6] it was -0.255 (inactive); in [7], -0.0924. Moreover, the z-score in assay [8] is -0.0336 (inactive); in assay [9] it was 1.1 (inactive); in assay [10], 1.29. This compound had a composite z-score in [2] of -0.0489.

As to `O=C1C[C@@](C(=O)NC2CC2)(c2ccc([N+](=O)[O-])cc2)[C@@H](c2ccc(CO)cc2I)N1CC12CC3CC(CC(C3)C1)C2`, the z-score in [1] is -1.11 (inactive); in assay [3], 22.3 (active); in [4] it was 6.32 (inactive); in assay [5] it was 1 (inactive); in [6], 1.99 (inactive); in assay [7], -0.284. Also, the results for the z-score in assay [8], in [9] and in assay [10] were 1.86 (inactive), 0.129 (inactive) and 1.92, respectively. The composite z-score in assay [2] turned out to be 0.0158.

Consider `CCOC(=O)C[C@H]1[C@H](OC(=O)Cc2ccc3c(c2)OCO3)[C@@H](NC(=O)CC(C)C)c2cc(OCCCO)ccc2N1C(=O)c1ccccc1`, for which the z-score in assay [1] was 2.39 (inactive); in assay [3] it was 0.4 (inactive); in assay [4] it was -1.02 (inactive); in assay [5], -0.462 (inactive); in [6], -1.5 (inactive); in assay [7], 0.622. Moreover, the z-score in assay [8] was 0.337 (inactive); in assay [9] it was 0.52 (inactive); in assay [10], 0.47. This compound came in with a composite z-score in assay [2] of 0.0698.

`O=C/C=C/c1ccc(/C=C/c2ccccc2)cc1`: the z-score in assay [1] is 2.42 (inactive); in assay [3], 3.87 (inactive); in [4], -0.941 (inactive); in [5], 1.17 (inactive); in [6] it was -1.73 (inactive); in assay [7], 0.972. The z-score in assay [8] was 0.825 (inactive); in assay [9], -1.69 (inactive); in assay [10], 1.4. Also, the composite z-score in [2] was 0.25.
